From PubChem BioAssay (Tox21) come the findings set out here.

“And” between values parts separate entries of the source, which are not always exact repeats. Equal entries are not always repeated. Inconclusive results are not listed. Some structures have more than one record in an assay (separate samples or runs), and their calls can disagree. The source made the active and inactive calls. Unless noted, calls come from the whole dose curve; as a rule, active = well fitted curve in the direction sought with a large enough effect in the repeat runs; inconclusive = weak or mixed curves; inactive = no such curve, though single readings can be large; an effect the other way counts as inactive or inconclusive.

Assay [1] is described as follows: qHTS assay to identify small molecule antagonists of the androgen receptor (AR) signaling pathway using the MDA cell line in the presence of 0.5 nM R1881 - cell viability counter screen (AID 1259242). Note: nearly all actives have a fitted effect of over 45% in size. Note: potency is the fitted concentration of half-maximal effect. Put shortly:
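Live-cell protease fluorescence, CellTiter-Fluor, 30 min at 37C. Cells: MDA-kb2, 3,000/well, preincubated 5 hr. Compounds plus 0.5 nM R1881 final, 16 hr, 37C, 0% CO2.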
In general terms: Quantitative high-throughput screening tests each substance at several concentrations.

Assay [2] has as its target Estrogen receptor (Homo sapiens) (UniProt P03372). The assay is described as follows: qHTS assay to identify small molecule antagonists of the estrogen receptor alpha (ER-alpha) signaling pathway using the BG1 cell line in the presence of 0.1 nM 17-beta-estradiol (AID 1259244). Note: nearly all actives have a fitted effect of over 50% in size. Note: potency is the fitted concentration of half-maximal effect. In short, it runs like this: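 Luminescence after ONE-Glo (30 min, room temperature) measured ERE-luciferase activity in VM7Luc4E2 cells treated 22 h with compound and 0.1 nM final 17beta-estradiol as stimulator.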

A short description of assay [3]: qHTS assay to identify small molecule phospholipidosis (PLD) inducers (AID 1259344; active = well fitted curve in the direction sought with a large enough effect; an effect the other way counts as inactive or inconclusive). In short, it runs like this: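 Cells (HepG2, 900 per well) attach for 4 h, receive LipidTOX Red and compound together, incubate 24 h at 37 C, are fixed 30 min with paraformaldehyde/Hoechst, then imaged at one site per well.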
The nature of assay [4]: qHTS assay to identify small molecule HDAC inhibitors (AID 1259364).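 Note: wild-type HCT-116 cells with endogenous class I/II HDAC activity; top concentration of the series differs between compounds; nearly all actives have a fitted effect of over 45% in size.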 In short, it runs like this: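 HCT-116 (wild type), 1,500 cells/well, overnight; compound 2 hr 37C 5% CO2; HDAC-Glo I/II reagent 30 min RT; luminescence readout.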
Assay [5] can be described thus: qHTS assay to identify small molecule HDAC inhibitors - cell viability counter screen (AID 1259365). Note: series mostly up to about 92 µM; nearly all actives have a fitted effect of over 50% in size. In short, it runs like this: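 Measured quantity is CellTiter-Glo luminescence from wild-type HCT-116 cells after compound incubation of 2hr at 37C, 5% CO2; reagent developed 30min at room temperature.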
A short description of assay [6]: qHTS assay to identify small molecule agonists of the sonic hedgehog signaling (Shh) pathway - cell viability counter screen (AID 1259366). Note: nearly all actives have a fitted effect of over 50% in size. Note: potency is the fitted concentration of half-maximal effect. In short, it runs like this: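 In quantitative high-throughput format, 3T3 Gli1-Luc cells were exposed to compounds for 24hr and multiplexed for viability using CellTiter-Fluor, incubated 1hr at 37C before the fluorescence read.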

Assay [7] is described as follows: qHTS assay to identify small molecule antagonists of the sonic hedgehog signaling (Shh) pathway - cell viability counter screen (AID 1259367). Note: nearly all actives have a fitted effect of over 55% in size. Note: potency is the fitted concentration of half-maximal effect. Put shortly:
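Cytotoxicity was assessed in parallel with Shh reporter activity by measuring live-cell protease fluorescence (CellTiter-Fluor) in NIH/3T3 cells stably carrying Gli1-Luc, treated with compound under conditioned medium stimulation for 23 hr plus 1 hr reagent incubation.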

Assay [8] in a line: qHTS assay to identify small molecule agonists of the sonic hedgehog signaling (Shh) pathway (AID 1259368; calls by dose curve;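 note: NIH/3T3-derived 3T3Gli1-Luc cells carrying a stable Gli1-driven firefly luciferase reporter; series mostly up to about 92 µM; nearly all actives have a fitted effect of over 15% in size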). Put shortly:
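Read-out: firefly luciferase luminescence from a Gli1 response element reporter stably integrated in NIH/3T3-derived 3T3Gli1-Luc cells, measured 30 min at room temperature after reagent addition. Compound exposure lasted 24 hr at 37 C, 5% CO2.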

Assay [9] in a line: qHTS assay to identify small molecule antagonists of the sonic hedgehog signaling (Shh) pathway (AID 1259369; calls by dose curve; note: nearly all actives have a fitted effect of over 45% in size; note: potency is the fitted concentration of half-maximal effect). In short, it runs like this:
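Luminescence readout: firefly Luc under Gli1 response element in 3T3Gli1-Luc cells (NIH/3T3 clone). Antagonist mode, stimulation by conditioned medium; compound exposure 24hr at 37 C, 5% CO2.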

Assay [10] concerns the target Estrogen receptor beta (Homo sapiens) (UniProt Q92731). The assay is described as follows: qHTS assay to identify small molecule agonists of the estrogen receptor beta (ER-beta) signaling pathway (AID 1259377; active = well fitted activation curve with a large enough effect in the signal ratio in the repeat runs, not every such curve was filed as active; the % refers to the signal ratio). In short, it runs like this:
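Reporter cells (HEK293T, ER-beta-UAS-bla) receive compounds or DMSO after a 6 hr pre-incubation. They then incubate 16 hr at 37C/5% CO2, and fluorescence from LiveBLAzer B/G substrate is measured after 2 hours at room temperature.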

For assay [11] the target is unchanged. The assay is described as follows: qHTS assay to identify small molecule antagonists of the estrogen receptor beta (ER-beta) signaling pathway (AID 1259378; active = well fitted inhibition curve with a large enough effect in the signal ratio in the repeat runs, not every such curve was filed as active; the % refers to the signal ratio; note: potency is the fitted concentration of half-maximal effect). In short, it runs like this: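 ER-beta-UAS-bla HEK293T (GripTite) cells in 2% charcoal-stripped FBS medium were preincubated 6 hr at 37C, dosed with compound, then stimulated with 1 nM E2 (final) for 16 hr; beta-lactamase reporter read by B/G FRET fluorescence after 2 hr substrate loading.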

Assay [12] in a line: qHTS assay to identify small molecule agonists of the androgen receptor (AR) signaling pathway in the presence of an antagonist - cell viability counter screen (AID 1259379). Note: nearly all actives have a fitted effect of over 25% in size. Note: potency is the fitted concentration of half-maximal effect. Put shortly: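 Viability counter screen: CellTiter-Fluor fluorescence, measured in the same wells as the luciferase read-out. MDA-kb2 cells, 3,000/well, with nilutamide at 3.0uM final and compounds at 15 concentrations, 16 hr at 37C, 0% CO2.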

A short description of assay [13]: qHTS assay to identify small molecule agonists of the estrogen receptor beta (ER-beta) signaling pathway - cell viability counter screen (AID 1259380). Note: nearly all actives have a fitted effect of over 30% in size. Note: potency is the fitted concentration of half-maximal effect. Put shortly: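 Luminescence read-out (CellTiter-Glo, 30 min, room temp) taken in the same wells as the beta-lactamase reporter assay; ER-beta-UAS-bla HEK293T cells exposed to DMSO-dissolved compounds for 16 hr at 37C in 2% charcoal-stripped FBS medium.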

Assay [14] is described as follows: qHTS assay to identify small molecule antagonists of the estrogen receptor beta (ER-beta) signaling pathway - cell viability counter screen (AID 1259382). Note: nearly all actives have a fitted effect of over 55% in size. Note: potency is the fitted concentration of half-maximal effect. In short, it runs like this: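 Luminescent ATP read-out (CellTiter-Glo, 30 min, RT) taken in the same wells as the bla reporter assay. HEK293T ER-beta-UAS-bla cells in 2% charcoal-stripped FBS were exposed to compounds with 1nM E2 for 16 hr at 37C.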

The target in assay [15] is Estrogen receptor (Homo sapiens) (UniProt P03372). The assay is described as follows: qHTS assay to identify small molecule agonists of the estrogen receptor alpha (ER-alpha) signaling pathway in the presence of an antagonist (AID 1259383; calls by dose curve; note: top concentration of the series differs between compounds; nearly all actives have a fitted effect of over 15% in size). In short, it runs like this:
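Luciferase luminescence (ONE-Glo, 30min at room temperature) measured in VM7Luc4E2 cells after 22hr compound exposure at 15 concentrations, with 10.0nM ICI-182,780 final present; cells express endogenous ER-alpha and carry four EREs upstream of luciferase.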

Assay [16] in a line: qHTS assay to identify small molecule agonists or antagonists of the thyroid stimulating hormone receptor (TSHR) signaling pathway - wild type cell line counter screen (AID 1259384; calls by dose curve). In short, it runs like this: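 Wild-type HEK293 cells were plated 18 h at 37 C/5% CO2, pin-dosed with compound plus Ro20-1724 medium, held 30 min at room temperature, then given cAMP-d2 and anti-cAMP-cryptate; fluorescence was read after 1 h. Fifteen concentrations, triplicate.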

Assay [17] addresses Thyrotropin receptor (Homo sapiens) (UniProt P16473). The assay is described as follows: qHTS assay to identify small molecule antagonists of the thyroid stimulating hormone receptor (TSHR) signaling pathway (AID 1259385; calls by dose curve; note: nearly all actives have a fitted effect of over 20% in size). In short, it runs like this:
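TSHR-HEK293 cells were plated and held 18 h at 37C/5% CO2, then given compound plus Ro20-1724 and stimulated with TSH at 1.5 ng/mL final. After 30 min at room temperature, cAMP was detected with cAMP-d2/anti-cAMP-cryptate (1 h) by fluorescence.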

Assay [18] in a line: qHTS assay to identify small molecule agonists of the estrogen receptor alpha (ER-alpha) signaling pathway in the presence of an antagonist - cell viability counter screen (AID 1259386).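 Note: cells exposed to compounds for 22 h at 37 °C before the viability read; nearly all actives have a fitted effect of over 30% in size.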 Note: potency is the fitted concentration of half-maximal effect. In short, it runs like this:
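Read-out: CellTiter-Fluor fluorescence after 1hr reagent incubation, measured in the same wells as the luciferase readout. VM7Luc4E2 cells were exposed to 15 compound concentrations with 10.0nM ICI-182,780 for 22hr at 37C.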

Assay [19] has as its target Androgen receptor (Homo sapiens) (UniProt P10275). The assay is described as follows: qHTS assay to identify small molecule antagonists of the androgen receptor (AR) signaling pathway using the MDA cell line in the presence of 0.5 nM R1881 (AID 1259243). Note: potency is the fitted concentration of half-maximal effect; nearly all actives have a fitted effect of over 50% in size. Put shortly:
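MDA-kb2, MMTV-luc (AR/GR elements); 3,000 cells/well; cpd + 0.5 nM R1881 final; 16 hr 37C, 0% CO2; ONE-Glo 30 min RT; luminescence.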

For assay [20] the target is unchanged. The assay is described as follows: qHTS assay to identify small molecule agonists of the androgen receptor (AR) signaling pathway in the presence of an antagonist (AID 1259381; calls by dose curve; note: nearly all actives have a fitted effect of over 15% in size). In short, it runs like this:
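Luciferase read-out (ONE-Glo, 30min room temperature) in MDA-kb2 MMTV-reporter cells; agonist mode run in presence of AR antagonist nilutamide, 3.0uM final. Compounds tested as 15-point series, 16hr exposure at 37C, 0% CO2.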

Chain of Estrogen receptor (Homo sapiens) (P03372 whole entry, looked up): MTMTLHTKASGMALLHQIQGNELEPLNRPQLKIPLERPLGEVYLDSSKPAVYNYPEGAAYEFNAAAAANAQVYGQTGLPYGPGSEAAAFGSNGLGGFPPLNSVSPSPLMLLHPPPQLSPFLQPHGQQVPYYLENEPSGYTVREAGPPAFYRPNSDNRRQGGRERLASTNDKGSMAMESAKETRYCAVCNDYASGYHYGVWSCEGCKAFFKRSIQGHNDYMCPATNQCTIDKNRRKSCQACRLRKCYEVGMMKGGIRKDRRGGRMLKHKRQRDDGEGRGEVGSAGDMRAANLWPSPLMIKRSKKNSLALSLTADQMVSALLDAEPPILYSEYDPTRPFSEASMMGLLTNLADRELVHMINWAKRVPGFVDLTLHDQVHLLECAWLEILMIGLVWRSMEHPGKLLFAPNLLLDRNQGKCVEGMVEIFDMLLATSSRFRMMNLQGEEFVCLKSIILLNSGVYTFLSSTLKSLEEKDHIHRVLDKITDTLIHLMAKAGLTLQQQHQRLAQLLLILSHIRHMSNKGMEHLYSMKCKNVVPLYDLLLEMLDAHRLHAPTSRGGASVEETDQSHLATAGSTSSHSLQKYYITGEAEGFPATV
Chain of Androgen receptor (Homo sapiens) (P10275 whole entry, looked up): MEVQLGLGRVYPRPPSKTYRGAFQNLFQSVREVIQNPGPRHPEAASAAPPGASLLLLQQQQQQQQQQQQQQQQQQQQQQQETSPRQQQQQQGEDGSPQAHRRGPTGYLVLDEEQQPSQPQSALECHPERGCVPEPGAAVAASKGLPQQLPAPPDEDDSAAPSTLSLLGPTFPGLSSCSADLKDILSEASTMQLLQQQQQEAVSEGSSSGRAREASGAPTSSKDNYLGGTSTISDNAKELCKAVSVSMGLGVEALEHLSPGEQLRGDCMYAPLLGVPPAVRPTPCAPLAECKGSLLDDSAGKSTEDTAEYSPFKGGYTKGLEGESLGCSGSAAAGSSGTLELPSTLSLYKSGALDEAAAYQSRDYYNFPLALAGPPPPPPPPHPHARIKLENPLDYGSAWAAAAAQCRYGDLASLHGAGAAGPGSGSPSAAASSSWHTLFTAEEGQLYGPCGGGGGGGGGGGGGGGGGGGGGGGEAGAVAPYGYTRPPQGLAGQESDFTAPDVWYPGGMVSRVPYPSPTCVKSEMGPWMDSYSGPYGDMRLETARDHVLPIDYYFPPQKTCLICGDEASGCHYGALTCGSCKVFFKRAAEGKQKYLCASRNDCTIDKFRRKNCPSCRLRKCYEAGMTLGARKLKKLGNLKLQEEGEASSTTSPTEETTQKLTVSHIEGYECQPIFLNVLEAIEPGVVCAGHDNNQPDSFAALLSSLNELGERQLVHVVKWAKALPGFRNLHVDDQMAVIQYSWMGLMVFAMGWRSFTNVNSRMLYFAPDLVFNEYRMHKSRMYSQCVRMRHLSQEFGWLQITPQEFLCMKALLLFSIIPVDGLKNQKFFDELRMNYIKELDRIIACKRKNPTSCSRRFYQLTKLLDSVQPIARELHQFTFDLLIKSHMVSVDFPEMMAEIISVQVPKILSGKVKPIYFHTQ
Chain of Thyrotropin receptor (Homo sapiens) (P16473 whole entry, looked up): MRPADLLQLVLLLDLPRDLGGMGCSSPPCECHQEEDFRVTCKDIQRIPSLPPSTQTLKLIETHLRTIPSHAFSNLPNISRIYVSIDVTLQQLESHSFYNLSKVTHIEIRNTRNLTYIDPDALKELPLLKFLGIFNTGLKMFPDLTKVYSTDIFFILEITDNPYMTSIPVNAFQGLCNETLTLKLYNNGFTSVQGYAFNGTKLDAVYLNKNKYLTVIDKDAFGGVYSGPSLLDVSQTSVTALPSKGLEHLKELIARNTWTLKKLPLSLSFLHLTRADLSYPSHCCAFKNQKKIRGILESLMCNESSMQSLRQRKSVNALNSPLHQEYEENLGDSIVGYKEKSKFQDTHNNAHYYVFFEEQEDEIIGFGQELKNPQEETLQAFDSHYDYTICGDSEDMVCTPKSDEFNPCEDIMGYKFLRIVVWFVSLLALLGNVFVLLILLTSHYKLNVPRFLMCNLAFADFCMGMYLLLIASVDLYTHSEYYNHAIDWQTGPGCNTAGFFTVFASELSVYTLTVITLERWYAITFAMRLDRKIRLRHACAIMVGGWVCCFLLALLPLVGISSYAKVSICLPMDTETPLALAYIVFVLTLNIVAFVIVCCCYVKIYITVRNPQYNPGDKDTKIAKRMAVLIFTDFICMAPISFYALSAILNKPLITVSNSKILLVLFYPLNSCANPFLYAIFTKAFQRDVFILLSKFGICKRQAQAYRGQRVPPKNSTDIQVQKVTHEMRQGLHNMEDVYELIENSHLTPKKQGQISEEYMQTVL
Chain of Estrogen receptor beta (Homo sapiens) (Q92731 whole entry, looked up): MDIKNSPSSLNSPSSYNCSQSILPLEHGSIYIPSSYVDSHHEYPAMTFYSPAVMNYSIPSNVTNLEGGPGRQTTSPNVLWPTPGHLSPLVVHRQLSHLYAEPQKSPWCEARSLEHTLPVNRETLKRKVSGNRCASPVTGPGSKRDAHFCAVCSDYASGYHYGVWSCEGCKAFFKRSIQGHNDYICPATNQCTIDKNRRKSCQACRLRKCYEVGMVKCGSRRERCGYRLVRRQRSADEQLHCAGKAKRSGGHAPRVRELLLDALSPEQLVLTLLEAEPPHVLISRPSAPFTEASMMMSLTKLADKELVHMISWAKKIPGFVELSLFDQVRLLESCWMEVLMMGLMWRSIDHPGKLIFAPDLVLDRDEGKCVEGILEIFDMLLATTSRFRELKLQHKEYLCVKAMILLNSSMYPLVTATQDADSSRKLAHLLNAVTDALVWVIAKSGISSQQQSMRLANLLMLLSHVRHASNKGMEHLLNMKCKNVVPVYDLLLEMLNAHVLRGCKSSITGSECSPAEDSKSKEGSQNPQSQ

In the case of `NC(=O)c1cccnc1`, the Potency result in assay [1], in assay [2], in assay [3], in assay [4], in assay [5] and in assay [6] was “inactive” throughout. Also, the Potency result in assay [7], in assay [9], in assay [10], in assay [11], in [12] and in assay [13] was “inactive” throughout. Further, the Potency entry in assay [14], in assay [15], in [16], in [17] and in [18] was “inactive” each time. Also, the call in assay [8] was inactive.

As to `CC(=O)CCC(=O)O`, the Potency result in assay [1], in [2], in assay [3], in assay [4], in assay [5] and in [6] was “inactive” each time. For the same molecule, the Potency result in [7], in assay [9], in assay [12], in [13], in assay [14] and in assay [15] was “inactive” in each case. Besides, the Potency result in assay [16], in assay [17] and in [18] was “inactive” each time. Further, the result in assay [8] was inactive.

As for `CC(C)C(=O)Nc1ccc([N+](=O)[O-])c(C(F)(F)F)c1`, the Potency result in assay [1], in assay [3], in assay [4], in assay [5], in [6] and in assay [7] was “inactive” throughout. Besides, the Potency result in assay [10], in [14], in assay [15], in [16] and in assay [17] was “inactive” each time. Further, the Potency was 56 µM (active) and 48.6 µM (active) and 29.8 µM (active) in [2]; 17.7 µM (active) in assay [9]; 54.5 µM (active) and inactive in [11]; “inactive and 24.3 µM (active)” in [13]. Further, the call in [8] was inactive.

Take `CCCCCCc1ccc(O)cc1O`: the Potency result in assay [1], in assay [3], in [4], in assay [5], in assay [12] and in [20] was “inactive” each time. For the same molecule, the Potency entry in assay [16], in assay [17] and in assay [18] was “inactive” in each case. Further, the Potency is 43.4 µM (active) and 48.6 µM (active) and 23.7 µM (active) in [19]; 48.7 µM (active) and 61.1 µM (active) and inactive in assay [6]; 61.1 µM (active) and inactive in assay [7]; 43.4 µM (active) in assay [9]; 48.7 µM (active) and 48.6 µM (active) in assay [13]; 48.7 µM (active) and inactive in assay [14]. In [8], the molecule was called inactive.

As for `CCOC(N)=O`, the Potency entry in assay [1], in [2], in assay [3], in assay [4], in [5] and in assay [6] was “inactive” each time. The Potency result in assay [7], in assay [9], in assay [12], in [13], in assay [14] and in assay [15] was “inactive” in each case. Moreover, the Potency result in assay [16], in assay [17] and in assay [18] was “inactive” each time. Besides, the molecule was classed as inactive in assay [8].

On to `Cc1c(C(=O)O)c(O)cc2c1C(=O)c1c(O)c([C@@H]3O[C@H](CO)[C@@H](O)[C@H](O)[C@H]3O)c(O)c(O)c1C2=O`, for which the Potency is 37.6 µM (active) and 27.3 µM (active) in assay [1]; 26.6 µM (active) and 27.3 µM (active) in assay [6]; 29.9 µM (active) and 27.3 µM (active) in assay [7]; 18.9 µM (active) and 15.4 µM (active) in [12]; 26.6 µM (active) and 15.4 µM (active) and 13.3 µM (active) in [18]. The Potency entry in assay [2], in assay [3], in assay [4], in assay [9], in assay [10] and in assay [11] was “inactive” in each case. Moreover, the Potency result in assay [13], in [14] and in assay [15] was “inactive” each time. Also, the call in [8] was inactive.

As for `CCCCCCCCCCCCCCCC[N+](C)(C)Cc1ccccc1`, the Potency is 50.1 µM (active) and 55.5 µM (active) and 26.6 µM (active) in [1]; 63.1 µM (active) and 55.5 µM (active) in [2]; 70.8 µM (active) and 35 µM (active) in [6]; 1.78 µM (active) and 6.98 µM (active) and 150 nM (active) in [9]; 35.5 µM (active) and 55.5 µM (active) in [12]; 14.1 µM (active) and 22.1 µM (active) and 11.9 µM (active) in assay [13]. Further, in [14], the Potency is 35.5 µM (active) and 17.5 µM (active) and 10.6 µM (active). The Potency result in assay [3], in assay [4], in assay [7], in [10], in assay [15] and in assay [18] was “inactive” throughout. For the same molecule, in assay [8], the molecule was classed as inactive.
